Reference: PubChem BioAssay (NCI)
Several values for one entry are separate records, joined by “and”; a condition that tells them apart may be missing. Equal values may be shown once. About 83,000 compounds went through this panel and 20% of them were active in at least one assay; those are over-represented in the sample as a whole.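 Values shown are percent growth following 48 h exposure of cells in 96-well plates to a single concentration of compound; below 10 was considered active.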 Activity calls are given as the source filed them.

Each compound was assayed on MDA-MB-468 breast (assay: NCI-60 one-dose screen, 48 h (100 = growth as untreated, 0 = no growth, -100 = all killed)). Details: 10 µM unless noted.
Description: Growth inhibition of the MDA-MB-468 human Breast tumor cell line is measured as a screen for anti-cancer activity. Cells are grown in 96 well plates and exposed to the test compound for 48 hours. Compounds are tested at a single concentration, which is 10^-5 M for most compounds. The reported endpoint is percent growth (GI% or GIPRCNT), where numbers from 0 - 100% represent growth inhibition, and numbers from -100% - 0 represent cell death. For example, a value of 40 represents 60% growth inhibition. A value of 0 means no net growth occurred over the course of the experiment. A value of -40 indicates 40% of cells at the beginning of the experiment died by the end of the experiment. A value of -100 means all cells are dead at the end of the experiment.
NCI-60 Human Tumor Cell Lines Screen was performed using the standard one-dose NCI protocol, which is described in more detail at https://dtp.cancer.gov/discovery_development/nci-60/default.htm.
Compounds with GIPRCNT values below 10 were considered active. Activity score was based on GIPRCNT using the following formula: […]
Score is 0 for GIPRCNT values of 100 or above, 50 for GIPRCNT values of 0, and 100 for GIPRCNT values of -100.
For `CCOC(=O)CO`, the growth was 99% (inactive). `COc1nc2c(c(=O)n1C)CN(c1ccccc1)C(=O)CN2C` was tested, and the growth was 4.41% [100 µM] (active). In the case of `Clc1cccc(Nc2nc(Nc3cnc4ccccc4c3)c3[nH]cnc3n2)c1`, the growth is reported as 86% (inactive). For `C#CCN(C)Cc1ccccc1`, the growth was 96.1% (inactive) and 122% (inactive). For `CCOC(=O)c1cc(C(=O)c2ccc(Br)cc2)n2ccc(/C=C/c3cc[n+](CC(=O)c4ccc(OC)cc4)cc3)cc12`, the growth was 66.4% (inactive). For `CCOC(=O)c1[nH]c(C)c(C(=O)O)c1C`, the growth was 108% (inactive). In the case of `COc1cc(C(=O)c2ccc3c(c2)OCO3)cc(OC)c1OC`, the growth is reported as 9.88% (active) and -4.92% (active). `CCCCCCCCCCSC(=N)N` was tested, and the growth was -83.1% (active). With `CCC(=O)Oc1ccc(OC)cc1` the growth was 106% (inactive). In the case of `Cc1nn(-c2ccccc2)c2nc3c(nc12)C(=O)CCC3`, the growth is reported as 88.3% (inactive). `COc1ccccc1/C(C)=N/NC(=O)CSc1nc2ccccc2c(=O)n1Cc1ccc(S(N)(=O)=O)cc1` was tested, and the growth was 98.8% (inactive). `CN(C)CCC=C1c2ccccc2C(C)(C)c2ccccc21` was tested, and the growth was 56.6% (inactive). For `CCOC(=O)C1=NN(c2ccccc2)C2=NC(=O)/C(=C\c3cn(-c4ccccc4)nc3-c3cc4ccccc4o3)C(=O)N12`, the growth was 111% (inactive). With `O=C(CSc1nc2ccc([N+](=O)[O-])cc2[nH]1)Nc1ccc([N+](=O)[O-])cc1` the growth was -12.4% (active). For `CCCCCCCCCCN=C(c1ccc(N(C)C)cc1)c1ccc(N(C)C)cc1`, the growth was -8.69% (active). With `CCCCCCCCOC(=O)CC[C@@H](C)[C@H]1CC[C@H]2[C@@H]3[C@H](OC(=O)CCN)C[C@@H]4C[C@H](OC(=O)CCN)CC[C@]4(C)[C@H]3C[C@H](OC(=O)CCN)[C@]12C` the growth was 3.95% (active). With `O=c1[nH]c2cc(Cl)c(Cl)cc2o1` the growth was 111% (inactive). For `CCOC(=O)C(=Cc1cccc(C#N)c1)C(=O)OCC`, the growth was 43% (inactive). For `COc1ccc(-c2nocc2-c2cc(OC)c(OC)c(OC)c2)cc1`, the growth was -15.5% (active). With `COc1ccc(NC(=O)CCn2cnc3c(cc(-c4ccccc4)n3-c3ccccc3)c2=O)cc1` the growth was 79.5% (inactive). For `O=C(/C=C/c1ccco1)Nc1ncc(Cc2cccc(C(F)(F)F)c2)s1`, the growth was 10.1% (inactive). With `CCCc1nn(C)c2c(=O)[nH]c(-c3cc(S(=O)(=O)N4CCN(C)CC4)ccc3OCC)nc12` the growth was 110% (inactive). In the case of `O=C1Nc2ccccc2C1(c1c[nH]c2ccccc12)c1c[nH]c2ccccc12`, the growth is reported as -23.3% (active). With `CN1C(=C2C(=O)OC(C)(C)OC2=O)CCC1C(=O)NCc1ccc(Cl)cc1Cl` (stereo not given) the growth was 75% (inactive). In the case of `C=C1C(=O)O[C@H]2[C@H]1CC/C(COC(=O)C(=O)c1c[nH]c3ccccc13)=C\CC[C@@]1(C)O[C@@H]21`, the growth is reported as -59.8% (active). `[O-][n+]1c2ccccc2[n+]([O-])c2c3ccccc3[nH]c21` was tested, and the growth was -36.6% (active). With `CCCOC(=O)N[C@H]1CCc2cc(OC)c(OC)c(OC)c2-c2ccc(SC)c(=O)cc21` the growth was -16.8% (active). In the case of `CC(CN1CCCCC1)NC(=O)c1scnc1-c1ccccc1` (stereo not given), the growth is reported as 111% (inactive). For `CCCCCCCCCCCCSC(=NC)NC`, the growth was -9.65% (active) and 32.3% (inactive). In the case of `CC(C)[C@@H]1CC[C@]2(CO2)[C@@H]2C(=O)OCC(C(=O)O)=C[C@H]21`, the growth is reported as 7.72% (active). `O=C(c1ccc(OCCN2CCCCC2)cc1)c1c(-c2ccc(O)cc2)sc2cc(O)ccc12` was tested, and the growth was 57.7% (inactive). `OC(CCC(O)(c1ccccc1)c1ccccc1)(c1ccccc1)c1ccccc1` was tested, and the growth was 93.6% (inactive). For `COc1cc(OC)c2sc(-c3ccc(-n4cncc4-c4cc(OC)c(OC)c(OC)c4)cc3)nc2c1`, the growth was 43.5% (inactive). In the case of `CCOc1cc(C2C(Cl)C(=O)N2n2cnnc2)ccc1O` (stereo not given), the growth is reported as 111% (inactive). In the case of `O=C(/C=C/c1ccco1)c1ccccc1O`, the growth is reported as 60.7% (inactive). `C#Cc1ccc(-n2c(/C=C/c3cc(OC)c(OC)c(OC)c3)nc3ncccc3c2=O)cc1` was tested, and the growth was 3.92% (active). `COc1cccc(C2C(C#N)=C(N)Oc3cc(OC)ccc32)c1` (stereo not given) was tested, and the growth was 41.4% (inactive). In the case of `N#Cc1c(NC(=O)c2ccccc2)sc2c1CCC(=O)C2`, the growth is reported as -9.47% (active). `COc1ccc(/C=C2\Oc3cc(OCCCN4CCCCC4)ccc3C2=O)cc1OC` was tested, and the growth was 76.4% (inactive). For `COc1cc(N2C(=O)[C@H](Cl)C2c2ccc(SC)cc2)cc(OC)c1OC` (stereo not given in full), the growth was -9.26% (active).
